# Measured values as given in PubChem BioAssay AID686978 (National Center for Advancing Translational Sciences (NCATS), 2013).
# In all, about 420,000 compounds went through this assay and about 64,000 (15%) were called active. Not shown: some 27% with an inconclusive outcome. Not all results are given here. Values without a mark were called inactive. Calls come from the whole dose curve; as a rule, active = well fitted inhibition curve with a large enough effect; inconclusive = small, poorly fitted or top-dose-only effect; inactive = flat fitted curve, though single readings scatter. Numbered stars: 1 amine (or outer) side, 2 acyl side, 3 side chain; on linkers, the order of the positions; unused ones are H or OH. Bridge positions count the residues as written; N and C are the ends. Square brackets hold non-standard residues; d marks the D form. Peptide text beside a SMILES is read from it. * marks the point of attachment. X11 = NC1=N[C@@H]([C@H](N[*:1])C(=O)[*:2])C[C@H](O)N1; ΔAla(Z-3-ureido) = NC(=O)N/C=C(\N)C(=O)O; β3hOrn = NCCC[C@H](N)CC(=O)*; Dap = NC[C@H](N)C(=O)O
# Assay: qHTS for Inhibitors of human tyrosyl-DNA phosphodiesterase 1 (TDP1): qHTS in cells in absence of CPT; note: nearly all actives have a fitted effect of over 55% in size
# Conditions: DT40 Tdp1-/- hTDP1 cells, no CPT, ATP luminescence, 48 h; activity change, negative = growth inhibition: at 46.2 µM (top of the series)
# Procedure, shortened: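 Chicken DT40 Tdp1-/- cells complemented with human TDP1, screened without camptothecin (DMSO vehicle only), 400 cells/well. Compounds pin-transferred, cells incubated at 37 °C for at least 48 hr. Growth read as ATP-dependent luminescence (CellTiter-Glo, 30 min at RT).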
# % is set by controls: 0 for no effect and ±100 for the full control effect; potency is the fitted concentration of half-maximal effect.
Compound,Potency,"activity change, negative = growth inhibition"
O=C(c1ccc(C(F)(F)F)cc1)N1CCC(c2nc(-c3ccc(S(=O)(=O)N4CCCC4)cc3)no2)CC1,18.4 µM (active),–
CCCCNC(=O)C(=O)c1ccccc1NC(C)=O,–,-1.06%
CC(C)NC(=O)Nc1cccc2c1O[C@@H](CN(C)S(=O)(=O)c1ccc(F)cc1)[C@@H](C)CN([C@H](C)CO)C2=O,–,-21.8%
CC(C)Cn1c(N)c(C(=O)COC(=O)CN2C(=O)C3CC=CCC3C2=O)c(=O)n(C)c1=O (centres undefined),9.2 µM (active),–
CCC(C)n1[nH]c(=O)c2c(C)cc(C)nc21 (centres undefined),–,-4.35%
CS(=O)(=O)N1CCC2(CCN(c3ccncc3)CC2)CC1,–,-21.5%
Cn1c(SCC(=O)N2CCCC2)nnc1-c1cccs1,–,-2.82%
CC(NC(=O)COC(=O)c1ccc(Cl)cc1O)c1ccc(F)cc1 (centres undefined),–,-15.9%
Cc1csc(-c2nc3ccccc3n2C)n1,18.8 µM (active),–
Cc1ccc(C(=O)NCC(=O)O)s1,–,-2.07%
NC(=O)C1(N2CCCCC2)CCN(C2CC(=O)N(Cc3ccc(N4CCCC4=O)cc3)C2=O)CC1 (centres undefined),–,-3.12%
Cc1nc(NC(CC(C)C)C(=O)O)c2nc(C)oc2n1 (centres undefined),–,6.87%
O=C(NC1CCCCC1)C1CC(=O)N(CCc2ccccc2)C1 (centres undefined),–,1.22%
CCCNC(=O)CCc1c(C)nc2c(c(C)nn2-c2ccccc2)c1C,–,-7.79%
O=C(NCC1CC1)c1onc(CSc2ccccc2)c1C(=O)NCC1CC1,20.6 µM (active),–
C=CCn1c(=N)n(CC(O)COc2ccc(OC)cc2)c2ccccc21 (centres undefined),20.6 µM (active),–
COc1cccc(Cn2c(=O)c(-c3cc(F)cc(F)c3)nc3cnc(OC)nc32)c1,0.116 µM (active),–
COc1ccc(S(=O)(=O)NC(=O)C2(C)CCN2C(=O)c2ccccc2CCc2ccccc2)cc1 (centres undefined),–,4.09%
C[C@H](NC(=O)c1ccccc1Cl)C(=O)OCC(=O)N1CCN(c2ccccc2)CC1,–,0.465%
O=C(Nc1ccc([N+](=O)[O-])cc1)OCCc1ccccn1,–,-9.24%
NS(=O)(=O)c1ccc(CCNC(=O)CCCCCn2c(=O)[nH]c3ccccc3c2=O)cc1,–,-12.8%
N#CNC1=NCN(CCc2ccccc2)CN1,–,-13.8%
O=C(CCc1ccccc1)Nc1ccnn1C1CCN(Cc2ccc(OCCO)cc2)CC1,–,18.5%
Cc1ccc2nc(-c3ccc(C)c(NC(=O)Cc4ccccc4)c3)oc2c1,–,-6.56%
Cc1nn(C)cc1C(=O)c1ccccc1,–,1.93%
COc1ccccc1-c1nnc(SCC(=O)Nc2ccccc2)o1,–,-5.16%
CCCN1CCN(CCCNC(=O)c2ccc3nc(Cc4ccccc4)oc3c2)CC1,–,-27.3%

Compound,Potency,"activity change, negative = growth inhibition"
CCOC(=O)c1sc(NC(=O)CSc2nc(O)c(Cc3ccccc3)c(=O)[nH]2)nc1C,–,-10.8%
CC(=O)Nc1ccc(NC(=O)CSc2nnc(COc3ccccc3C)n2CC2CCCO2)cc1 (centres undefined),–,-6.91%
NC(=O)COc1ccc(NC(=O)c2ccccc2-c2ccccc2)cc1,–,6.23%
COc1cc(OC)cc(C(=O)NC(C(=O)N2CCC2)C(C)C)c1 (centres undefined),–,-6.14%
O=c1c2ccccc2nc2n1C(CSc1ccc(Cl)cc1)CN2 (centres undefined),–,-10%
COc1cc(OC)cc(C(=O)NNC(=O)CCOc2ccccc2OC)c1,–,17.1%
Cc1cccc(OCCSc2nc3ccccc3n2CC(=O)N2CCCCC2)c1C,23.1 µM (active),–
COc1ccc(-c2cn3cccnc3n2)cc1,–,-25.2%
CCCC/C(C)=N/NC(=O)NC1CCCCC1,–,-7.22%
COc1ccccc1CNC(=O)COC(=O)c1cccs1,–,-1.27%
COc1ccc(/C=N/S(=O)(=O)c2ccccc2)cc1OC,–,-4.42%
Cc1ccc(S(=O)(=O)N[C@H]2CCC[C@@H]2O)cc1,–,3.58%
CCc1cccc(NC(=O)COC(=O)c2cc(=O)c3ccccc3o2)c1,–,-0.297%
CCOc1ccc(NC(=O)c2c(NC(=O)Cc3ccccc3)sc3c2CCC(C)C3)cc1 (centres undefined),20.6 µM (active),–
COc1ccc2[nH]c(C(=O)N3CCN(C)CC3)c(C)c2c1,–,4.91%
COC(=O)c1ccc(NC(=O)CSc2nnc(CNc3ccc(OC)cc3)n2C)cc1,–,-4.03%
C/C(=N\NC(=S)NCc1ccccc1)c1ccc(Cl)cc1,18.4 µM (active),–
COCC(C)NCc1cc(Br)ccc1OC (centres undefined),–,-10.7%
O=C(NNC(=O)c1cc(-c2ccccc2Cl)nc2ccccc12)c1csc(N2CCOCC2)n1,–,-11.1%
Oc1ccc(Cl)cc1/C=N/c1nc2ccccc2[nH]1,–,-2.28%
NCCC[C@H](N)CC(=O)N[C@H]1CNC(=O)[C@H]([C@H]2C[C@H](O)NC(N)=N2)NC(=O)/C(=C/NC(N)=O)NC(=O)[C@H](CO)NC(=O)[C@H](CO)NC1=O (β3hOrn-[Dap]SS[ΔAla(Z-3-ureido)][X11]; lactam 1-C),–,4.1%
COCCn1c(C)cc(C2=NNC(=Nc3ccc(F)cc3)SC2)c1C,14.6 µM (active),–
Cn1cc(CCC(=O)NC2CC2)c2ccccc21,–,-0.36%
CCN(CC)CCN(C)C(c1ccnc2ccccc12)c1nnnn1-c1ccc2c(c1)OCCO2 (centres undefined),18.4 µM (active),–
Cc1cccc(C(=O)NCCCN(C)CCCNC(=O)c2cccc(C)c2)c1,–,-2.23%
COc1ccc(N(CC(=O)Nc2ccc(F)c(F)c2)S(=O)(=O)c2c(C)[nH]c(=O)[nH]c2=O)cc1,–,12.9%
O=C(CSc1nc2[nH]c(=O)[nH]c(=O)c2s1)Nc1cccc(F)c1,–,-21.4%
